# Reference: PubChem BioAssay (NCATS)
# Results filed as inconclusive are left out. Where a call stands in place of a potency, no number is given. Active and inactive are the calls of the source. Unless noted, the call rests on the fitted dose curve.
# Key:
# [1] = qHTS for Inhibitors of the Functional Ribonucleoprotein Complex (vRNP) of Lassa (LASV) Arenavirus: LASV Primary Screen - GLuc reporter signal (AID 1347082; calls by dose curve; tested in HEK293 reporter line; further: nearly all actives have a fitted effect of over 60% in size)
# [2] = qHTS for Inhibitors of the Functional Ribonucleoprotein Complex (vRNP) of Lassa (LASV) Arenavirus: Viability assay - alamar blue signal for LASV Primary Screen (AID 1347083; calls by dose curve; tested in HEK293 reporter line; further: nearly all actives have a fitted effect of over 80% in size)
# [3] = qHTS for Inhibitors of the Functional Ribonucleoprotein Complex (vRNP) of Lymphocytic Choriomeningitis Arenaviruses (LCMV): Viability assay - alamar blue signal for LCMV Primary Screen (AID 1347085; calls by dose curve; tested in HEK293 reporter line; further: nearly all actives have a fitted effect of over 80% in size)
# [4] = molecular target: Nucleoprotein (Lymphocytic choriomeningitis virus (strain Armstrong)) (UniProt P09992); experiment: qHTS for Inhibitors of the Functional Ribonucleoprotein Complex (vRNP) of Lymphocytic Choriomeningitis Arenaviruses (LCMV): LCMV Primary Screen - GLuc reporter signal (AID 1347086); further: nearly all actives have a fitted effect of over 70% in size
# Sequence of Nucleoprotein (Lymphocytic choriomeningitis virus (strain Armstrong)) (P09992 whole entry, looked up): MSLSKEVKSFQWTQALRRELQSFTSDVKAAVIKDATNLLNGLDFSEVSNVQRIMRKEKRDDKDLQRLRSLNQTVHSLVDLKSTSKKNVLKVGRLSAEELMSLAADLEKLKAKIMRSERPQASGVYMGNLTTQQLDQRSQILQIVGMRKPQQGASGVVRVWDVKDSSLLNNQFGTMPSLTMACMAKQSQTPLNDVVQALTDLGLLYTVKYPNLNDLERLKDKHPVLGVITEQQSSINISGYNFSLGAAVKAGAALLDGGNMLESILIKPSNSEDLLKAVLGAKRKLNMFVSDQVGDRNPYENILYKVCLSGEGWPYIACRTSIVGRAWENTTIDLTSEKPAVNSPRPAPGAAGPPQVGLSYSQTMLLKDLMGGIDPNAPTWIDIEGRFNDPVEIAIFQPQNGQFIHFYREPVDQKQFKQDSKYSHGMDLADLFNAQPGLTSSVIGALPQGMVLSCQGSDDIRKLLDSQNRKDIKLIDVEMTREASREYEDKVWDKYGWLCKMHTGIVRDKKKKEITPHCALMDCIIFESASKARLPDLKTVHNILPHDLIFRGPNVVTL
# Potency means the concentration at half of the fitted maximal effect.
SMILES,Potency [1],Potency [2],Potency [3],Potency [4]
C[C@]12C[C@H](O)[C@H]3[C@@H](CCC4=CC(=O)CC[C@@]43C)[C@@H]1CC[C@@H]2C(=O)CO,inactive,inactive,inactive,inactive
O=C(O)CCc1ccc(NCc2cccc(Oc3ccccc3)c2)cc1,inactive,inactive,inactive,inactive
C[C@@H](N)C1CCC(C(=O)Nc2ccncc2)CC1 (stereo not given in full),inactive,21700 nM (active),863 nM (active),9680 nM (active)
COc1ncnc(NS(=O)(=O)c2ccc(N)cc2)c1OC,inactive,inactive,inactive,inactive
c1ccc2occc2c1,inactive,inactive,inactive,inactive
Clc1ccccc1CN1CCc2sccc2C1,inactive,inactive,inactive,inactive
Cn1cc(-c2ccc3nnc(C(F)(F)c4ccc5ncccc5c4)n3n2)cn1,inactive,inactive,inactive,inactive
CCCCc1ccc(NS(=O)(=O)c2ccc(C)c(C(=O)N3CCN(c4cccc(C)c4C)CC3)c2)cc1,inactive,inactive,inactive,inactive
COc1cc2c(Oc3ccc(-c4cnc(Nc5ccc(F)cc5)n(C)c4=O)cc3F)ccnc2cc1OCCCN1CCOCC1,21700 nM (active),15300 nM (active),21700 nM (active),24300 nM (active)
C=CC(=O)Nc1cccc(Oc2nc(Nc3ccc(N4CCN(C)CC4)cc3OC)ncc2Cl)c1,inactive,38.5 nM (active),48.5 nM (active),inactive
NCCO,inactive,inactive,inactive,inactive
N=C1N=C(N)c2cc3ccccc3cc21,inactive,inactive,inactive,inactive
CC1=C(C/C=C(\C)CCC[C@H](C)CCC[C@H](C)CCCC(C)C)C(=O)c2ccccc2C1=O,inactive,inactive,inactive,inactive
CCOC(CN1C(=O)[C@](CC(=O)Nc2ccc(C)cc2)(NC(=O)Nc2ccc(C)cc2)c2ccccc21)OCC,inactive,inactive,inactive,inactive
COCCn1c2c([n+](Cc3cnccn3)c1C)C(=O)c1ccccc1C2=O,109 nM (active),109 nM (active),96.8 nM (active),68.5 nM (active)
C1=CC2C3C=CC(C3)C2C1 (stereo not given),inactive,inactive,inactive,inactive
Cc1c(C)c2c(c(C)c1OC(=O)c1cccnc1)CC[C@@](C)(CCC[C@H](C)CCC[C@H](C)CCCC(C)C)O2,inactive,inactive,inactive,inactive
CC(=O)Nc1ccc([C@H](C)C(=O)Nc2ncc(C(C)C)s2)cc1,3060 nM (active),1220 nM (active),611 nM (active),1090 nM (active)
N#Cc1c(O)c2c(-c3ccc(-c4ccccc4O)cc3)csc2[nH]c1=O,inactive,inactive,inactive,inactive
O=C(O)c1ccccn1,inactive,inactive,inactive,inactive

SMILES,Potency [1],Potency [2],Potency [3],Potency [4]
CS(=O)(=O)c1cccc(CNc2nc(Nc3ccc4c(c3)CCC(=O)N4)ncc2C(F)(F)F)c1,inactive,38500 nM (active),inactive,inactive
CCCCC/C(C=O)=C\c1ccccc1,inactive,inactive,inactive,inactive
CC(=O)NC(C)c1ccc(Oc2ccc(OC(C)C)cc2)cc1 (stereo not given),inactive,inactive,inactive,inactive
c1ccc2[nH]ccc2c1,inactive,inactive,inactive,inactive
Fc1ccc(Cl)cc1-c1nc(Nc2ccncc2)c2nccnc2n1,inactive,inactive,inactive,inactive
O=C(Nc1cccc(C2=NCCN2)c1)Nc1cccc(C2=NCCN2)c1,inactive,inactive,inactive,inactive
C[C@H](NC(=O)Cc1cc(F)cc(F)c1)C(=O)N[C@@H]1C(=O)N(C)c2ccccc2-c2ccccc21,inactive,inactive,inactive,inactive
O=S(c1cc(Cl)cc(Cl)c1O)c1cc(Cl)cc(Cl)c1O,inactive,inactive,inactive,inactive
CC(=O)N[C@@H](CCC(N)=O)C(=O)O,inactive,inactive,inactive,inactive
O=[N+]([O-])c1cccc(S(=O)(=O)NCCNS(=O)(=O)c2cccc([N+](=O)[O-])c2)c1,inactive,inactive,inactive,inactive
C[C@@H](N)C(=O)O,inactive,inactive,inactive,inactive
Cc1cc(-c2ccccc2)nnc1NCCN1CCOCC1,inactive,inactive,inactive,inactive
O=c1cc(CN2CCOCC2)occ1OCCCCCSc1ccnc2cc(C(F)(F)F)ccc12,21700 nM (active),1930 nM (active),273 nM (active),1220 nM (active)
CCC=CC[C@H]1C(=O)CC[C@@H]1CC(=O)OC,inactive,inactive,inactive,inactive
CC(C)(C)c1cc(C(C)(C)C)c(NC(=O)c2c[nH]c3ccccc3c2=O)cc1O,inactive,inactive,inactive,inactive
Oc1c(I)cc(I)c2cccnc12,inactive,inactive,inactive,inactive
CC1=C(CO)C(=O)O[C@@H]([C@@H](C)[C@H]2CC[C@H]3[C@@H]4C[C@H]5O[C@]56[C@@H](O)C=CC(=O)[C@]6(C)[C@@H]4CC[C@]23C)C1,863 nM (active),3060 nM (active),3850 nM (active),1530 nM (active)
CN(C(=O)C(Cl)Cl)c1ccc(OC(=O)c2ccco2)cc1,inactive,inactive,inactive,inactive
Cc1cc(C=c2sc3nc4ccccc4n3c2=O)c(C)n1-c1ccccc1,inactive,inactive,inactive,inactive
Cc1ccccc1C(C(=O)NC1CCCC1)N(C(=O)Cn1cnc2ccccc21)c1cccc(F)c1 (stereo not given),inactive,inactive,inactive,inactive

SMILES,Potency [1],Potency [2],Potency [3],Potency [4]
Cc1cc(SCc2sc(-c3ccc(C(F)(F)F)cc3)nc2C)ccc1OCC(=O)O,inactive,inactive,inactive,inactive
CC(C)CCCC(C)CCCC(C)CCCCC(C)CCCC(C)CCCC(C)C (stereo not given),inactive,inactive,inactive,inactive
C#CC(C)(CC)OC(=O)c1ccccc1C(=O)O (stereo not given),inactive,inactive,inactive,inactive
Cc1ccc(-c2ncn(-c3ccc(Nc4nccc(-c5cccc(N6CCOCC6)c5)n4)cc3)n2)cn1,inactive,485 nM (active),485 nM (active),inactive
Cc1[nH]nc2ccc(-c3cncc(OC[C@@H](N)Cc4ccccc4)c3)cc12,432 nM (active),172 nM (active),1370 nM (active),273 nM (active)
CCCCC(CC)COC(=O)c1ccc(N(C)C)cc1 (stereo not given),inactive,inactive,inactive,inactive
NC(=O)c1ccc(-c2nc(-c3ccc4c(c3)OCO4)c(-c3ccccn3)[nH]2)cc1,inactive,inactive,inactive,inactive
CC(C)C[C@H](NC(=O)[C@@H](O)[C@H](N)Cc1ccccc1)C(=O)O,inactive,inactive,inactive,inactive
O=C(NO)c1ccccc1,inactive,inactive,inactive,inactive
CC1=NN(c2ccccc2)C(=O)C1,inactive,inactive,inactive,inactive
Cn1c(Nc2ccc(C(F)(F)F)cc2)nc2cc(Oc3ccnc(-c4ncc(C(F)(F)F)[nH]4)c3)ccc21,21700 nM (active),2430 nM (active),8630 nM (active),inactive
COc1cc(Nc2ncc3c(n2)-c2ccc(Cl)cc2C(c2c(F)cccc2OC)=NC3)ccc1C(=O)O,inactive,inactive,inactive,inactive
Nc1ccc(-c2ccc3ncc4ccc(=O)n(-c5cccc(C(F)(F)F)c5)c4c3c2)cn1,2.4 nM (active),2.7 nM (active),5.4 nM (active),5.4 nM (active)
CCC(=C(c1ccccc1)c1ccc(OCCN(C)C)cc1)c1ccccc1,inactive,inactive,inactive,inactive
CC[C@@H]1C(=O)OC[C@@H]1Cc1cncn1C,inactive,inactive,inactive,inactive
C[C@@H]1CN(c2c(F)c(N)c3c(=O)c(C(=O)O)cn(C4CC4)c3c2F)C[C@H](C)N1,inactive,inactive,inactive,inactive
NCCCC(N)(C(=O)O)C(F)F (stereo not given),inactive,inactive,inactive,inactive
CC(C)(C(=O)NCC(F)(F)C(F)(F)F)C(=O)N[C@@H]1C(=O)Nc2ccccc2-c2ccccc21,24300 nM (active),19300 nM (active),5440 nM (active),10900 nM (active)
C=CC(=O)Nc1cc2c(Nc3ccc(F)c(Cl)c3)ncnc2cc1C#CC(C)(C)N1CCN(C)CC1,inactive,inactive,inactive,inactive
C[N+]1(C)C2CC(OC(=O)[C@H](CO)c3ccccc3)CC1C1OC12 (stereo not given in full),inactive,inactive,inactive,inactive
